The results in this text go back to PubChem BioAssay AID463173 (ICCB-Longwood Screening Facility, Harvard Medical School, 2010).

The structures appear in SMILES notation. The whole screen tested about 52,000 compounds, of which about 4,300 (8.3%) were called active. This is one part of a sample in which actives are shown more often than they occur. Cut-off read from the data, not from the text of the source: active = survival mostly below about 52% (no sharp cut-off); inactive = mostly above about 56%.

This experiment has as its system DeltatarO mutant. Put plainly: S. aureus survival, RN4220 and DeltatarO strains – OD600, teichoic acid synthesis inhibitors, primary screen (AID 463173). The conditions noted are these: S. aureus RN4220 wild type/DeltatarO growth, OD600, 18 h, active compounds read low, screened at 18.75 µg/mL (by protocol).
As to `COc1ccc(Nc2ncc3c(n2)CCN(Cc2ccccc2C)C3)c(OC)c1`, the survival is 91% (inactive).

On to `O=C(CN(c1cc(C(F)(F)F)ccc1Cl)S(=O)(=O)c1ccccc1)NCCc1ccccc1`, for which the survival is 66% (inactive). Then `COC(=O)c1ccccc1NC(=O)c1cc2cc(C)ccc2n1C`, with 99% (inactive); and `Clc1cccc(N2CCN(c3nc4ccccc4n4cnnc34)CC2)c1`, with 62% (inactive).

Consider `CCOc1ccccc1NC(=O)c1cc2c(=O)[nH]c3ccccc3c2s1`, for which the survival is 60% (inactive). Take `Cc1cn2c(=O)cc(COC(=O)c3ccc(NC(=O)c4ccc(C(C)(C)C)cc4)cc3)nc2s1`: the survival was 20% (active).

Consider `Cc1ccc(OCCCCn2c(-c3ccc(Cl)cc3)nc3ccccc3c2=O)cc1`, for which the survival was 68% (inactive). Then `COc1cccc(OCCCn2c(-c3ccc(Cl)cc3)nc3ccccc3c2=O)c1`, with 61% (inactive); and `Cc1ccc(/C=C/c2onc(C)c2S(=O)(=O)N2CCC(C(=O)NCc3ccc(OC(C)C)cc3)CC2)cc1`, with 69% (inactive); and `O=C(COc1ccccc1Cl)Nc1nnc(S(=O)(=O)N2CCCCCC2)s1`, with 70% (inactive). For the compound `O=C(CSc1nccn1Cc1ccc(Cl)cc1)Nc1ccc2c(c1)OCCO2`, the survival is 94% (inactive). `CCOc1ccc2nc(NC(=O)c3nc(SCc4ccc(C)cc4)ncc3Cl)sc2c1`: the survival was 54% (inactive). With `Cc1ccc2nc(Cl)c3cc(C(=O)NCCCN4CCC(C)CC4)sc3c2c1`, the survival is 125% (inactive).

Turning to `Cc1ccc(-c2c3c(=O)n(C)c(=O)n(C)c3c3n2-c2ccccc2NC3c2ccc(C)cc2O)cc1` (configuration not stated), the survival was 2% (active). Under `Cc1cccc(C(=O)Nc2nnc(S(=O)(=O)N(C)Cc3ccccc3)s2)c1` stands 23% (active); under `CCn1cc(C(=O)NCc2ccccc2)c(=O)c2cc(S(=O)(=O)N3CCc4ccccc4C3)ccc21`, 73% (inactive); under `CC(CCO)Nc1nc2c(c(=O)n(C)c(=O)n2C)n1Cc1ccc(Br)cc1` (configuration not stated), 140% (inactive).

Consider `Cc1ccc(-c2ccc(=O)n(CC(=O)NC(C)c3ccccc3)n2)cc1` (configuration not stated), for which the survival was 69% (inactive). Under `CCCOc1ccc(C2c3c(-c4ccccc4O)n[nH]c3C(=O)N2CCCOCC)cc1OCC` (configuration not stated) stands 81% (inactive). Under `Cc1ccc(C)c(N2CCN(C(=O)c3cc(S(=O)(=O)N4CCCC4)cn3C)CC2)c1` stands 64% (inactive). Under `CCCN1C(=O)c2[nH]nc(-c3ccc(F)cc3)c2C1c1ccc(O)c(OCC)c1` (configuration not stated) stands 51% (inactive); under `COc1ccc(-c2cc(C)nc3c(-c4ccc(OC)c(OC)c4)c(C)nn23)cc1`, 63% (inactive). As to `O=C(COc1ccc(Br)cc1Cl)Nc1ncn[nH]1`, the survival was 91% (inactive). Turning to `CC1CCc2c(sc(NC(=O)c3ccc(Cl)cc3Cl)c2C#N)C1` (configuration not stated), the survival is 71% (inactive). `Cc1ccccc1CNC(=O)Cn1nc(C)c2nn(-c3ccc(Cl)cc3)c(C)c2c1=O`: the survival is 37% (active). As for `COc1cc2c(C(=O)N(C)c3cc(Cl)ccc3OC)cn(CC(C)C)c(=O)c2cc1OC`, the survival was 48% (active). As to `CC(C)C(=O)Nc1cccc(-c2nc3ccccc3o2)c1`, the survival is 112% (inactive). Regarding `COc1cc(NC(=O)Nc2cccc(-c3noc(C)n3)c2)cc(OC)c1OC`, the survival was 128% (inactive). Then `Cc1ccc(-c2nc3ccccc3o2)cc1NC(=O)c1cccc2c(Cl)cccc12`, with 47% (active). Then `CCc1ccccc1NC(=O)CCS(=O)(=O)c1cccc2nonc12`, with 74% (inactive). Consider `CCc1ccc(CSc2nc(-c3ccccc3OC)nc3c2Cc2c(CO)cnc(C)c2O3)cc1`, for which the survival is 90% (inactive).

As to `Cc1ccnc(NCc2cccc3ccccc23)c1`, the survival is 93% (inactive). On to `CCOc1ccc(OCC)c(NC(=O)c2cc3ccccn3n2)c1`, for which the survival was 87% (inactive). Under `COc1ccc(CCNC(=O)c2nc(SCc3ccccc3F)ncc2Cl)cc1OC` stands 64% (inactive). As to `COc1ccc(CCNC(=O)CCc2c(C)nc3c(c(C)nn3-c3ccc(C)c(C)c3)c2C)cc1OC`, the survival is 57% (inactive). On to `CCCCn1cnc2cc(NCc3ccccc3Cl)ccc21`, for which the survival is -16% (active). Then `Cc1ccc(N2CC(C(=O)NCCS(=O)(=O)N3CCN(c4ccc(F)cc4)CC3)CC2=O)cc1` (configuration not stated), with 89% (inactive). Then `Cc1cccc(CNC(=O)c2ccc(Cn3c(SCc4ccccc4)nc4cccnc43)cc2)c1`, with 92% (inactive); and `CCc1[nH]nc2c1C(c1ccc(F)c(Oc3ccccc3)c1)C(C#N)=C(N)O2` (configuration not stated), with 80% (inactive); and `CC(=O)OC(COCc1ccccc1)Cn1cnc2ccccc21` (configuration not stated), with 69% (inactive). Under `Cc1cccc(OCC(=O)Nc2ccc3c(c2)N(C)C(=O)c2ccccc2S3)c1` stands 73% (inactive); under `N#Cc1c(/N=C/c2ccco2)oc(-c2ccccc2)c1-c1ccccc1`, 98% (inactive). For `Cc1ccc(Nc2c(-c3ccc(O)cc3)nc3cccc(C)n23)cc1`, the survival is 84% (inactive).

For `CCN(C(=O)C1CCN(S(=O)(=O)c2ccc3c(c2)CCCN3C(C)=O)CC1)c1cccc(C)c1`, the survival is 88% (inactive). With `Cn1c(SCc2ccccc2)nnc1C1CCCN1CC(=O)N1CCN(c2ccc(F)cc2)CC1` (configuration not stated), the survival is 70% (inactive).

Take `CCC(=O)N1CCc2cc(S(=O)(=O)NC(C(=O)NCc3ccc(OC)cc3)C(C)C)ccc21` (configuration not stated): the survival is 92% (inactive). Under `Cc1ccccc1-c1nc2cc(NC(=O)Cc3ccc(Cl)cc3)ccc2o1` stands 66% (inactive). Under `Cc1sc2ncn(CC(=O)N3CCN(c4ccccc4F)CC3)c(=O)c2c1S(=O)(=O)N1CCC(C)CC1` stands 74% (inactive). Then `CCc1ccc(S(=O)(=O)Nc2ccc3c(c2)sc(=O)n3C)cc1`, with 91% (inactive); and `Cc1cccc(N(CC(=O)N(C)Cc2ccccc2)S(=O)(=O)c2ccccc2)c1C`, with 47% (inactive). With `CCn1c2ccccc2c2cc(C3C(C#N)=C(N)Oc4n[nH]c(C(C)C)c43)ccc21` (configuration not stated), the survival is 3% (active). Then `CSc1ncc(Cl)c(C(=O)NCc2ccc(C)cc2)n1`, with 84% (inactive); and `Cc1ccccc1NC(=O)Cn1c(=O)n(Cc2ccccc2)c(=O)c2sc3ccccc3c21`, with 65% (inactive). Then `Cc1cc(N2CCOCC2)cc(C)[n+]1[O-]`, with 90% (inactive); and `CCOc1ccccc1NC(=O)NCc1noc2ccc(C)cc12`, with 35% (active); and `COc1ccc(CCNC(=O)c2cc(-c3ccccc3)nc3ccccc23)cc1OC`, with 58% (inactive).

As for `CCOC(=O)c1cc(NC(=O)c2ccc(C)cc2)c(=O)n2c1oc1ccc(Cl)cc12`, the survival was 55% (inactive).
